The text below walks through data of PubChem BioAssay (Tox21).

The nature of experiment [1]: qHTS assay to identify small molecule antagonists of the thyroid receptor (TR) signaling pathway (AID 743065). Further: series mostly up to about 70 µM; nearly all actives have a fitted effect of over 55% in size. The gist of the method: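 Antagonism measured as loss of luciferase signal in GH3 cells stably carrying a TRE-luciferase reporter, co-treated with compound and T3 (1 nM final) for 23.5 h at 37 C. Viability was read in the same well by CellTiter-Fluor.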
Experiment [2] has as its system thyroid hormone receptor (rat, GH3 cells). The experiment can be described thus: qHTS assay to identify small molecule agonists of the thyroid receptor (TR) signaling pathway (AID 743066; calls by dose curve).
In experiment [3] the target is Estrogen receptor (Homo sapiens) (UniProt P03372). Description: qHTS assay to identify small molecule antagonists of the estrogen receptor alpha (ER-alpha) signaling pathway (AID 743069; active means well fitted curve in the direction sought with a large enough effect in the signal ratio in the repeat runs, not every such curve was filed as active; inconclusive means weak or mixed curves, or effect the other way; inactive means no such curve, though single readings can be large or run the other way; the % refers to the signal ratio). The gist of the method:
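Compound effects are measured against 17beta-estradiol stimulation in HEK293 cells with a UAS-controlled beta-lactamase reporter for ER-alpha. Exposure lasts 18 hr at 37C; LiveBLAzer B/G FRET substrate follows for 2 hr at room temperature.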
For orientation: qHTS replaces the single test concentration by a dilution series.

Experiment [4] can be described thus: qHTS assay to identify small molecule antagonists of the estrogen receptor alpha (ER-alpha) signaling pathway - cell viability counter screen (AID 743074; calls by dose curve;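 further: HEK293 cells carrying ER-alpha-UAS-bla reporter stimulated with 17beta-estradiol; nearly all actives have a fitted effect of over 45% in size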).
The target in experiment [5] is Estrogen receptor (Homo sapiens) (UniProt P03372). Description: qHTS assay to identify small molecule agonists of the estrogen receptor alpha (ER-alpha) signaling pathway (AID 743075; calls by dose curve; further: potency means the concentration at half of the fitted maximal effect).
Chain of Estrogen receptor (Homo sapiens) (P03372 whole entry, looked up): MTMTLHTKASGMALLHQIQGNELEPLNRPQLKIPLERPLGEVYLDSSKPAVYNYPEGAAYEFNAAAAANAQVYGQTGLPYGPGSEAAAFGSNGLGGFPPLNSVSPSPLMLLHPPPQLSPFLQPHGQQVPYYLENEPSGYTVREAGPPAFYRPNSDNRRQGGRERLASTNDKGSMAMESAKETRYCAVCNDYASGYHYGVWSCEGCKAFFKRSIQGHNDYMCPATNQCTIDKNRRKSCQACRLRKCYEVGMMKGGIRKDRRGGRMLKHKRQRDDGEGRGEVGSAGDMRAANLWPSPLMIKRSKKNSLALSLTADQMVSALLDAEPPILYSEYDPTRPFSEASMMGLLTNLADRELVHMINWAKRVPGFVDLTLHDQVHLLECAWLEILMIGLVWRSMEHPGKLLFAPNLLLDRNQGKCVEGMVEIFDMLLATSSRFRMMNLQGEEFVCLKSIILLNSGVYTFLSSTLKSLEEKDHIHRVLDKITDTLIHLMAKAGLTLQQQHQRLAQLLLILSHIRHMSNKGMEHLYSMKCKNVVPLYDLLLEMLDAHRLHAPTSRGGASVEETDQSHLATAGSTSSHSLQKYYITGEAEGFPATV
Experiment [6] shares this target. Description: qHTS assay to identify small molecule agonists of the estrogen receptor alpha (ER-alpha) signaling pathway using the BG1 cell line (AID 743079). Further: nearly all actives have a fitted effect of over 20% in size. Further: potency means the concentration at half of the fitted maximal effect.
Experiment [7] is described as follows: qHTS assay to identify small molecule antagonists of the estrogen receptor alpha (ER-alpha) signaling pathway using the BG1 cell line (AID 743080; calls by dose curve;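 further: BG1 cells stimulated with 17beta-estradiol alongside compound; series mostly up to about 70 µM; nearly all actives have a fitted effect of over 25% in size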). In short, it runs like this: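 Luminescence from a 4×ERE-luciferase reporter in BG1-Luc-4E2 cells served as read-out. Cells, pre-cultured 5 days in stripped-serum phenol-red-free medium, were exposed to compound with 17beta-estradiol co-stimulation for 21.5 h at 37 C.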

Experiment [8] is described as follows: qHTS assay to identify small molecule antagonists of the estrogen receptor alpha (ER-alpha) signaling pathway using the BG1 cell line - cell viability counter screen (AID 743081).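 Further: compound given together with 17beta-estradiol as the ER stimulus; series mostly up to about 70 µM; nearly all actives have a fitted effect of over 45% in size.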
The next experiment has as its target Aromatase (Homo sapiens) (UniProt P11511). The experiment can be described thus: qHTS assay to identify aromatase inhibitors (AID 743083). Further: series mostly up to about 70 µM; nearly all actives have a fitted effect of over 55% in size.
Experiment [9] in a line: qHTS assay to identify aromatase inhibitors - cell viability counter screen (AID 743084).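 Further: cells stimulated with testosterone during compound exposure; nearly all actives have a fitted effect of over 55% in size.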
Experiment [10] deals with Aryl hydrocarbon receptor (Homo sapiens) (UniProt P35869). The experiment can be described thus: qHTS assay to identify small molecule that activate the aryl hydrocarbon receptor (AhR) signaling pathway (AID 743085). Further: nearly all actives have a fitted effect of over 15% in size. Further: potency means the concentration at half of the fitted maximal effect.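 On activation: HG2L7.5c1 human HepG2 liver cells with stably integrated DRE-driven firefly reporter; series mostly up to about 70 µM.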 The gist of the method: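 Luminescence read-out: ONE-Glo reagent, 30 min at room temperature, in HG2L7.5c1 HepG2 reporter cells treated 24 h at 37C. Viability was measured beforehand by CellTiter-Fluor fluorescence after 30 min at 37C.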
Chain of Aryl hydrocarbon receptor (Homo sapiens) (P35869 whole entry, looked up): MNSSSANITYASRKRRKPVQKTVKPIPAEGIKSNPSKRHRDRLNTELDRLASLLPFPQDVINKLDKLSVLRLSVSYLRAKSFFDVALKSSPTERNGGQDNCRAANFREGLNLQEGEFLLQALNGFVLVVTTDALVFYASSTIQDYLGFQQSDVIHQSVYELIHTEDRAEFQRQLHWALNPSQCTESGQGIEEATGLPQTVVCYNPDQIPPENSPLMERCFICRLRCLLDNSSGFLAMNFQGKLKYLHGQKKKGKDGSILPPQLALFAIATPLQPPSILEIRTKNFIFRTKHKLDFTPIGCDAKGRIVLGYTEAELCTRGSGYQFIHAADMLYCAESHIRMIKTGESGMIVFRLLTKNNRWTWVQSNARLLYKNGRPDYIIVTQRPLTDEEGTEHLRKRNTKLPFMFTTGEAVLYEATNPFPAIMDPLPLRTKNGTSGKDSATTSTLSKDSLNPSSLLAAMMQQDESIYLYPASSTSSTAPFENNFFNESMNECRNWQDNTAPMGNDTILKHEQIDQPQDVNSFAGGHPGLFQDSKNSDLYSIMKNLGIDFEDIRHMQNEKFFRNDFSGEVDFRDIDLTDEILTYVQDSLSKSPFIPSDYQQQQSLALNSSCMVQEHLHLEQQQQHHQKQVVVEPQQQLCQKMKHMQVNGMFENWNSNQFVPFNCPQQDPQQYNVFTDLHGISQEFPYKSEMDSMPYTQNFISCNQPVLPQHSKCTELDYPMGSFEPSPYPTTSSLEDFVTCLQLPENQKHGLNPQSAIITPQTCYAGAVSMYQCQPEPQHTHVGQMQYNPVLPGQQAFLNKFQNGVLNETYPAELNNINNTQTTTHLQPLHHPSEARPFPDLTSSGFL

A short description of experiment [11]: qHTS assay to identify small molecule that activate the aryl hydrocarbon receptor (AhR) signaling pathway - cell viability counter screen (AID 743086).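 Further: HepG2 liver cells carrying the AhR DRE luciferase reporter; series mostly up to about 70 µM; nearly all actives have a fitted effect of over 45% in size.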 In short, it runs like this:
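Cytotoxicity counter screen: CellTiter-Fluor signal (30 min, 37 C) in 4000 HepG2 cells/well carrying the DRE-luciferase reporter, following 24 h compound exposure at 37 C.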

For experiment [12], the target named is Peroxisome proliferator-activated receptor gamma (Homo sapiens) (UniProt P37231). Description: qHTS assay to identify small molecule agonists of the peroxisome proliferator-activated receptor gamma (PPARg) signaling pathway (AID 743094; active means well fitted activation curve with a large enough effect in the signal ratio in the repeat runs, not every such curve was filed as active; inconclusive means weak or mixed curves, or effect the other way; inactive means no such curve, though single readings can be large or run the other way; the % refers to the signal ratio). In short, it runs like this: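 GeneBLAzer PPARg UAS-bla HEK293H cells carrying a stably integrated beta-lactamase reporter were pre-incubated 5 h at 37C, then exposed to compounds in DMSO for 17 h at 37C; LiveBLAzer B/G FRET substrate was added for 1 h at room temperature and fluorescence read.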
Chain of Peroxisome proliferator-activated receptor gamma (Homo sapiens) (P37231 whole entry, looked up): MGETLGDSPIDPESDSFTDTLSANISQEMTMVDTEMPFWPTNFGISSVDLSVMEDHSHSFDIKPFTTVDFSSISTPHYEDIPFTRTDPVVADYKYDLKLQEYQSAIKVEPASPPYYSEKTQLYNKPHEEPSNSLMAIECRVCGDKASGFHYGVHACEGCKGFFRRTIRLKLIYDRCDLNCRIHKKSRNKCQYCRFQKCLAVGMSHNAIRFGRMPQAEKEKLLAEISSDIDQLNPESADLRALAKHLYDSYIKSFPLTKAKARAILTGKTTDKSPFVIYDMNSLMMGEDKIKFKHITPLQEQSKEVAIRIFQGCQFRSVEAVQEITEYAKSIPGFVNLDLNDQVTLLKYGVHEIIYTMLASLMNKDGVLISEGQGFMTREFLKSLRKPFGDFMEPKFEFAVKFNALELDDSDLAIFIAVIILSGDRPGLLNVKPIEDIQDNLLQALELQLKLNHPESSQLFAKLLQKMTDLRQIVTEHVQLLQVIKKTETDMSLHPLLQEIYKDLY

Experiment [13] shares this target. Description: qHTS assay to identify small molecule antagonists of the peroxisome proliferator-activated receptor gamma (PPARg) signaling pathway (AID 743191; calls by dose curve; further: series mostly up to about 63 µM; nearly all actives have a fitted effect of over 30% in size). The gist of the method:
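Beta-lactamase reporter under UAS control in HEK293H PPARg-bla cells; compound treatment 17 h at 37C. Read-out: fluorescence intensity after 1 h room-temperature incubation with LiveBLAzer B/G FRET substrate.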

Experiment [14] in a line: qHTS assay for small molecule activators of the heat shock response signaling pathway - cell viability counter screen (AID 743209). Further: nearly all actives have a fitted effect of over 50% in size. In short, it runs like this:
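CellSensor HSE-bla HeLa cells, plated overnight at 37 C/5% CO2, were exposed to compounds in DMSO for 5 h at 37 C. Viability was then read in the same wells by CellTiter-Glo luminescence after 30 min at room temperature.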

Experiment [15] is described as follows: qHTS assay for small molecule activators of the heat shock response signaling pathway (AID 743210; active means well fitted activation curve with a large enough effect in the signal ratio in the repeat runs, with a control signal flat, not every such curve was filed as active; inconclusive means weak or mixed curves; the % refers to the signal ratio;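 further: HeLa cells with beta-lactamase reporter driven by heat shock elements; series mostly up to about 63 µM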). In short, it runs like this:
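In HSE-bla HeLa cells, 5 h compound incubation (37 C) precedes addition of LiveBLAzer B/G substrate; after 2.5 h at room temperature, fluorescence intensity indicates reporter induction.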

Experiment [16] is described as follows: qHTS assay to identify small molecule antagonists of the thyroid receptor (TR) signaling pathway - cell viability counter screen (AID 743064). Further: nearly all actives have a fitted effect of over 50% in size. Further: potency means the concentration at half of the fitted maximal effect. The gist of the method: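 GH3.TRE-Luc cells, 4 h pre-plating; cpd + T3 1 nM final; 37 °C 23.5 h; CellTiter-Fluor 30 min; fluorescence read.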
A short description of experiment [17]: qHTS assay to identify small molecule antagonists of the peroxisome proliferator-activated receptor gamma (PPARg) signaling pathway - cell viability counter screen (AID 743194). Further: nearly all actives have a fitted effect of over 55% in size. Further: potency means the concentration at half of the fitted maximal effect. The gist of the method:
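Viability was measured as CellTiter-Glo luminescence in GeneBLAzer PPARg UAS-bla HEK293H cells. These cells had been exposed 17 h at 37 C to compounds together with rosiglitazone at 50 nM final, with the beta-lactamase readout taken in the same wells.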

Experiment [18] in a line: qHTS assay for small molecule agonists of the antioxidant response element (ARE) signaling pathway (AID 743202; active means well fitted activation curve with a large enough effect in the signal ratio in the repeat runs, not every such curve was filed as active; inconclusive means weak or mixed curves, or effect the other way; inactive means no such curve, though single readings can be large or run the other way; the % refers to the signal ratio; further: potency means the concentration at half of the fitted maximal effect). In short, it runs like this:
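An ARE-responsive beta-lactamase gene stably integrated in HepG2 cells serves as reporter. After 5 h plating and 16 h compound incubation at 37 C, fluorescence of the B/G FRET substrate was measured.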

Experiment [19] in a line: qHTS assay for small molecule agonists of the antioxidant response element (ARE) signaling pathway - cell viability counter screen (AID 743203; calls by dose curve; further: nearly all actives have a fitted effect of over 55% in size). The gist of the method: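 CellSensor ARE-bla HepG2 cells, 2,000 per well, rested 5 hrs at 37C/5% CO2, then exposed to compound in DMSO for 16 hrs; viability read as CellTiter-Glo luminescence after 30 min at room temperature, in the reporter wells.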

Calls of active or inactive are those of the source. Unless noted, the call rests on the fitted dose curve; in most records, active means well fitted curve in the direction sought with a large enough effect in the repeat runs; inconclusive means weak or mixed curves; inactive means no such curve, though single readings can be large; an effect the other way counts as inactive or inconclusive.

Chain of Aromatase (Homo sapiens) (P11511 whole entry, looked up): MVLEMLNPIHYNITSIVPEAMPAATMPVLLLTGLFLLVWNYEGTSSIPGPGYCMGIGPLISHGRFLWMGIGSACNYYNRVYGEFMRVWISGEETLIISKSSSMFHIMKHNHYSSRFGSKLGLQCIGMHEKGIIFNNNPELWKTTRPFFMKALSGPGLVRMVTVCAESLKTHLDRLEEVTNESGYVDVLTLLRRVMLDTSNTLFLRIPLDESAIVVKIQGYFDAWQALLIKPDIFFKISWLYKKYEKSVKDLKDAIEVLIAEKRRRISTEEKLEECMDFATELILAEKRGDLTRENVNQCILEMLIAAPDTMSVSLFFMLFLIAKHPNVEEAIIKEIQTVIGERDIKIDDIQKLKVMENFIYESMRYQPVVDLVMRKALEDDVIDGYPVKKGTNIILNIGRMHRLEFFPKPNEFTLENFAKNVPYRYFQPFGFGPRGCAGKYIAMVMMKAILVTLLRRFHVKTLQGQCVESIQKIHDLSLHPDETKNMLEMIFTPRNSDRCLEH

Consider `COC(=O)c1ccccc1C`, for which the Potency result in experiment [1], in experiment [3], in [4], in experiment [5], in [6] and in experiment [7] was “inactive” in each case. Besides, the Potency result (in [8]; with Aromatase (Homo sapiens); in experiment [9]; in [10]; in [11]; in experiment [12]) was “inactive” in each case. In addition, the Potency result in experiment [13], in [14] and in experiment [15] was “inactive” each time. The compound was called inactive in [2].
For `Nc1ccc(NCCO)c([N+](=O)[O-])c1`, the Potency was 54.5 µM (active) in experiment [16] and 15.4 µM (active) in [10]. Besides, the outcome in experiment [2] was inactive. For the same compound, the Potency entry (in [4]; with Aromatase (Homo sapiens); in [12]; in experiment [13]; in experiment [17]; in experiment [14]) was “inactive” throughout. The Potency entry in experiment [15] is “inactive”.
With `CC(C)(C)NSc1nc2ccccc2s1`, the Potency entry in experiment [16], in experiment [3], in experiment [4], in experiment [5], in [6] and in experiment [7] was “inactive” throughout. Moreover, the Potency entry in experiment [8], in [9], in [11], in experiment [17] and in experiment [19] was “inactive” each time. In addition, the Potency in experiment [18] is 27.8 µM (active).
Turning to `O=C(/C=C/c1ccccc1)OC/C=C/c1ccccc1`, the Potency result in [1], in experiment [3], in experiment [4], in experiment [5], in [7] and in experiment [8] was “inactive” in each case. For the same compound, the Potency entry (with Aromatase (Homo sapiens); in experiment [9]; in [10]; in [11]; in [13]; in [17]) was “inactive” in each case. For the same compound, the Potency entry in experiment [19], in [14] and in experiment [15] was “inactive” in each case. Also, in experiment [2], the compound was classed as inactive. In experiment [6], the Potency was 30.6 µM (active).
`Nc1nc(-c2ccccc2)cs1`: the Potency result (in experiment [16]; in experiment [4]; in [8]; with Aromatase (Homo sapiens); in experiment [9]; in experiment [11]) was “inactive” each time. Moreover, the Potency result in experiment [12], in [17] and in experiment [14] was “inactive” in each case.
Consider `C=CC(=O)Nc1cc2c(Nc3ccc(F)c(Cl)c3)ncnc2cc1OCCCN1CCOCC1`, for which the Potency was 5.31 µM (active) in experiment [16], 23.9 µM [inconclusive] (active) in experiment [5], 29.8 µM (active) in experiment [6] and 29.8 µM (active) in [17]. For the same compound, the Potency result (in the experiment with Aromatase (Homo sapiens); in experiment [9]; in experiment [10]; in experiment [12]; in experiment [14]) was “inactive” each time.
For the compound `CC1(C)CC(O)CC(C)(C)N1`, the Potency entry in experiment [1], in experiment [3], in [4], in [5], in experiment [6] and in experiment [7] was “inactive” in each case. The Potency entry (in [8]; with Aromatase (Homo sapiens); in experiment [9]; in experiment [11]; in experiment [12]; in [17]) was “inactive” in each case. Also, the Potency entry in experiment [18], in experiment [19] and in [14] was “inactive” in each case. Also, the outcome in experiment [2] was inactive.
As to `OC[C@H]1O[C@H](O[C@H]2O[C@H](CO)[C@@H](O)[C@H](O)[C@H]2O)[C@H](O)[C@@H](O)[C@@H]1O`, the Potency entry (in experiment [16]; in experiment [4]; with Aromatase (Homo sapiens); in experiment [9]; in [10]; in experiment [11]) was “inactive” in each case. Further, the Potency result in experiment [12], in experiment [17], in experiment [18], in experiment [19] and in [14] was “inactive” throughout. For the same compound, in [2], the outcome was inactive.
As for `CCO[Si](OCC)(OCC)OCC`, the Potency entry in experiment [16], in [3], in [4], in experiment [5], in experiment [6] and in experiment [7] was “inactive” throughout. In addition, the Potency entry (in experiment [8]; with Aromatase (Homo sapiens); in experiment [9]; in experiment [10]; in experiment [11]; in experiment [12]) was “inactive” in each case. Further, the Potency result in experiment [13], in [17], in experiment [19], in [14] and in experiment [15] was “inactive” throughout.
